Results from the supplement of paper PMC11732987, “Enantioselective OTUD7B fragment discovery through chemoproteomics screening and high-throughput optimisation” (Communications Chemistry, 2025).

Legend:
Experiment in all cases: log2 ratio of Biotin-Ahx-Ub-VS probe labelling (fragment/DMSO); higher = less target engagement (more negative = stronger competition), active = hit call of the paper (q ≤ 0.05, log2 ratio ≤ -1)
Conditions in all cases: compound concentration: 200 uM; treatment time: 3 h
USP19 = molecular target: T1, USP19 (UniProt O94966)
T1 sequence (whole entry): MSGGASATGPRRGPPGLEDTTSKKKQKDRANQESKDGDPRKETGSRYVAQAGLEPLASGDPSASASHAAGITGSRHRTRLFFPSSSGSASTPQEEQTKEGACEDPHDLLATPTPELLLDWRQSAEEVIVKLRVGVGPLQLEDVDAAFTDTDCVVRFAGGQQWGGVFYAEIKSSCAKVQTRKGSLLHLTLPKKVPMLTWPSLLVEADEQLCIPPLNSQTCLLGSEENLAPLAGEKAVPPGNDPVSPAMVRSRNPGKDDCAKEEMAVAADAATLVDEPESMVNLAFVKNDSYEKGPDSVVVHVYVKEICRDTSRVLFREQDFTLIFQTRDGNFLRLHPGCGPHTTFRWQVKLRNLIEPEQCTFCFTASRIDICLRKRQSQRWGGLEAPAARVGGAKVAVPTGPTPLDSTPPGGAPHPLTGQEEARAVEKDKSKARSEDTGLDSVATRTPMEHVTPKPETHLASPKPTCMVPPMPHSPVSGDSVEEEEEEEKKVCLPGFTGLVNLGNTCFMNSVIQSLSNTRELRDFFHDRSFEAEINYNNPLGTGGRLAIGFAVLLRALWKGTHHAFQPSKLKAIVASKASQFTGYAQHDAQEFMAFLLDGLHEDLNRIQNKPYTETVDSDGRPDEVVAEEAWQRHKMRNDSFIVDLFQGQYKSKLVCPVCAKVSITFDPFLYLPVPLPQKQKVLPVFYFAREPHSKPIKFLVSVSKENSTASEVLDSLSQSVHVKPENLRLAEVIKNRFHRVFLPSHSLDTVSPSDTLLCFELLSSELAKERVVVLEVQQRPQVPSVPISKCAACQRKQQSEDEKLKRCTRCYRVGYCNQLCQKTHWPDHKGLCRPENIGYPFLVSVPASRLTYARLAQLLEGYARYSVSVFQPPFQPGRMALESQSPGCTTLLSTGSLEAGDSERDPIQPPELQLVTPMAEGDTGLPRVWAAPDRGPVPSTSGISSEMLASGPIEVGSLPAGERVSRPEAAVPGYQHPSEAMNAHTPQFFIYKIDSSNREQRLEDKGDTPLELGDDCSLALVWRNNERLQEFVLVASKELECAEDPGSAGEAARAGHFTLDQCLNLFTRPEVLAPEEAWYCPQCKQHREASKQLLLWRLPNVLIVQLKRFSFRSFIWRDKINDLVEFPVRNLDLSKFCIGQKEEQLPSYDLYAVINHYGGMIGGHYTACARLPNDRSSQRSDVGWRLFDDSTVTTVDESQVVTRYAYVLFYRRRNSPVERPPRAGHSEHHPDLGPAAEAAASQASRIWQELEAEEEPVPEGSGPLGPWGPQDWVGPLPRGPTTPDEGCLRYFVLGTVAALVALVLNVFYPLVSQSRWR
Procedure, shortened: (§1)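 Triplicate samples of HEK293T lysate, 495 µg each, received fragment at 200 µM or vehicle for 3 h, followed by Biotin-Ahx-Ub-VS (0.5 µM final) for 1 h. After NeutrAvidin enrichment of labelled DUBs and LysC/trypsin digestion, peptides were run by diaPASEF LC-MS/MS. The values are average log2 fragment/vehicle ratios from global-median-normalised Spectronaut label-free quantities, tested by unpaired t-test on proteins having ≥2 unique peptides.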

USP22 = molecular target: T2, USP22 (UniProt Q9UPT9)
T2 sequence (whole entry): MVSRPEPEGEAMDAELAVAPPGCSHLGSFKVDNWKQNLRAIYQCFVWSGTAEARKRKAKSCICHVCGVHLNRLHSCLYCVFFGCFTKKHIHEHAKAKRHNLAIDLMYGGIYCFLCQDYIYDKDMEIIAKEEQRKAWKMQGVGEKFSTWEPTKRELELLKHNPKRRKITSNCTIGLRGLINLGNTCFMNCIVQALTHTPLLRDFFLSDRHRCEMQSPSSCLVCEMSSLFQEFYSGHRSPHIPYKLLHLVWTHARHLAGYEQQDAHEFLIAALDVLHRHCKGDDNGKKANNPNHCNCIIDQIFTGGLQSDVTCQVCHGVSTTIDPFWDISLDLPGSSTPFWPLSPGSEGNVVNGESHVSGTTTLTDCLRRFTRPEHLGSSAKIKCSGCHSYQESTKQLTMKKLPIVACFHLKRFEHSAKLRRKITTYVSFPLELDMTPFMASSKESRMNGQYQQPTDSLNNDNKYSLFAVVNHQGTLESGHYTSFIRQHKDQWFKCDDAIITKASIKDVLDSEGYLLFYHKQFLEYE
Procedure, shortened: as §1

USP24 = USP24 (UniProt Q9UPU5)
Procedure, shortened: as §1

USP25 = molecular target: T3, USP25 (UniProt Q9UHP3)
T3 sequence (whole entry): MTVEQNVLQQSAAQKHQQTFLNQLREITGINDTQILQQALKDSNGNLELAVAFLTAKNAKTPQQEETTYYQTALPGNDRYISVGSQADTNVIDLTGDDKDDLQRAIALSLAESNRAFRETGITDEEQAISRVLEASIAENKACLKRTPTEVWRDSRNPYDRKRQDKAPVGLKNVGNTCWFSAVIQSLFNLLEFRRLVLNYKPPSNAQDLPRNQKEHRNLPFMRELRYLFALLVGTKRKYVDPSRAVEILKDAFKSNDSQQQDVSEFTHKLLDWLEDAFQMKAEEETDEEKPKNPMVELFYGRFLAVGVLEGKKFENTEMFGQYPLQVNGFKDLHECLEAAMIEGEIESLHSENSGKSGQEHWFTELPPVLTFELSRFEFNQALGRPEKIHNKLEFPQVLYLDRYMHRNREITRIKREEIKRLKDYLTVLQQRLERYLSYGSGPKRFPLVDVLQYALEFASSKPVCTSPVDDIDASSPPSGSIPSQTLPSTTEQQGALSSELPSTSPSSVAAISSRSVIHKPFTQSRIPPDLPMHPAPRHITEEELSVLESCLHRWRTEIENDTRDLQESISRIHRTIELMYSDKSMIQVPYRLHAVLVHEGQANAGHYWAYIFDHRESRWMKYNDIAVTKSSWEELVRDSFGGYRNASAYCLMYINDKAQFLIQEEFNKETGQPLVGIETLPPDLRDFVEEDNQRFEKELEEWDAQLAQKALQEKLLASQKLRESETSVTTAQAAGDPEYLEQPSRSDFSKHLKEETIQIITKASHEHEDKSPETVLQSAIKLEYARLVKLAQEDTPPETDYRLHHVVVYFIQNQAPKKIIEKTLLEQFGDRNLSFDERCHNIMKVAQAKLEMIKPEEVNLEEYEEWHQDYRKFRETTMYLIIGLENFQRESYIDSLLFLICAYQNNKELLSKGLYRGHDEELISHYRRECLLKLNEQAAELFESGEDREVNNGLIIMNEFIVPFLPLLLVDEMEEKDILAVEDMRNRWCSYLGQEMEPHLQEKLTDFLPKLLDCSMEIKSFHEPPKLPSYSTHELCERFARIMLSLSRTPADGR
Procedure, shortened: as §1

USP28 = molecular target: T4, USP28 (UniProt Q96RU2)
T4 sequence (whole entry): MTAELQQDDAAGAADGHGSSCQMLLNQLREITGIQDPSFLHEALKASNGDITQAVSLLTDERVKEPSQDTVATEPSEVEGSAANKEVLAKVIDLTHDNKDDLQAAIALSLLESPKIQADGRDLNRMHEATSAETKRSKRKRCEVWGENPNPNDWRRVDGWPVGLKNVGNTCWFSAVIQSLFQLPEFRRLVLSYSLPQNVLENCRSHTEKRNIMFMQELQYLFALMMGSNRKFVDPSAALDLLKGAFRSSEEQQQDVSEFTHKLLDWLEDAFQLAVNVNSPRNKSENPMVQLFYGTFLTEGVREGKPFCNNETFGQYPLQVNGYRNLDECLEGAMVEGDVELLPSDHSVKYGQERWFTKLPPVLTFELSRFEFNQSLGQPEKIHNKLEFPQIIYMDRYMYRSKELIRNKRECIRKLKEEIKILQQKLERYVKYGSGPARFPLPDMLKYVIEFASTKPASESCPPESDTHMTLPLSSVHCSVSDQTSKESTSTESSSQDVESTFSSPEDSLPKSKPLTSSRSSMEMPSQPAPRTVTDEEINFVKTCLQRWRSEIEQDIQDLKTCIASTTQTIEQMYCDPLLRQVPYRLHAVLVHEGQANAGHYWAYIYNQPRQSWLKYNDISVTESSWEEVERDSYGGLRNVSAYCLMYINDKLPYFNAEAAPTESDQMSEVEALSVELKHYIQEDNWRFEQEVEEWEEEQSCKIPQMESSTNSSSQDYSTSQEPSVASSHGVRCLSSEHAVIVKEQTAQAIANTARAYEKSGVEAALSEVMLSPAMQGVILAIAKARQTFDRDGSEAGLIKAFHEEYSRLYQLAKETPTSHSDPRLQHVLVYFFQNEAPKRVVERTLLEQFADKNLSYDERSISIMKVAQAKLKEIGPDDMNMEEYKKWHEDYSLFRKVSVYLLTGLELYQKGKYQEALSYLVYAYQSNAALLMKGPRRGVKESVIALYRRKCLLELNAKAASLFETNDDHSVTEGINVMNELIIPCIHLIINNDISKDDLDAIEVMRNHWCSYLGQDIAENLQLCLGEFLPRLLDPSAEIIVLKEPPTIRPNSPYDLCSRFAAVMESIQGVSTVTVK
Procedure, shortened: as §1

Measured: log2 ratio of Biotin-Ahx-Ub-VS probe labelling

Sequence of USP24 (Q9UPU5 whole entry): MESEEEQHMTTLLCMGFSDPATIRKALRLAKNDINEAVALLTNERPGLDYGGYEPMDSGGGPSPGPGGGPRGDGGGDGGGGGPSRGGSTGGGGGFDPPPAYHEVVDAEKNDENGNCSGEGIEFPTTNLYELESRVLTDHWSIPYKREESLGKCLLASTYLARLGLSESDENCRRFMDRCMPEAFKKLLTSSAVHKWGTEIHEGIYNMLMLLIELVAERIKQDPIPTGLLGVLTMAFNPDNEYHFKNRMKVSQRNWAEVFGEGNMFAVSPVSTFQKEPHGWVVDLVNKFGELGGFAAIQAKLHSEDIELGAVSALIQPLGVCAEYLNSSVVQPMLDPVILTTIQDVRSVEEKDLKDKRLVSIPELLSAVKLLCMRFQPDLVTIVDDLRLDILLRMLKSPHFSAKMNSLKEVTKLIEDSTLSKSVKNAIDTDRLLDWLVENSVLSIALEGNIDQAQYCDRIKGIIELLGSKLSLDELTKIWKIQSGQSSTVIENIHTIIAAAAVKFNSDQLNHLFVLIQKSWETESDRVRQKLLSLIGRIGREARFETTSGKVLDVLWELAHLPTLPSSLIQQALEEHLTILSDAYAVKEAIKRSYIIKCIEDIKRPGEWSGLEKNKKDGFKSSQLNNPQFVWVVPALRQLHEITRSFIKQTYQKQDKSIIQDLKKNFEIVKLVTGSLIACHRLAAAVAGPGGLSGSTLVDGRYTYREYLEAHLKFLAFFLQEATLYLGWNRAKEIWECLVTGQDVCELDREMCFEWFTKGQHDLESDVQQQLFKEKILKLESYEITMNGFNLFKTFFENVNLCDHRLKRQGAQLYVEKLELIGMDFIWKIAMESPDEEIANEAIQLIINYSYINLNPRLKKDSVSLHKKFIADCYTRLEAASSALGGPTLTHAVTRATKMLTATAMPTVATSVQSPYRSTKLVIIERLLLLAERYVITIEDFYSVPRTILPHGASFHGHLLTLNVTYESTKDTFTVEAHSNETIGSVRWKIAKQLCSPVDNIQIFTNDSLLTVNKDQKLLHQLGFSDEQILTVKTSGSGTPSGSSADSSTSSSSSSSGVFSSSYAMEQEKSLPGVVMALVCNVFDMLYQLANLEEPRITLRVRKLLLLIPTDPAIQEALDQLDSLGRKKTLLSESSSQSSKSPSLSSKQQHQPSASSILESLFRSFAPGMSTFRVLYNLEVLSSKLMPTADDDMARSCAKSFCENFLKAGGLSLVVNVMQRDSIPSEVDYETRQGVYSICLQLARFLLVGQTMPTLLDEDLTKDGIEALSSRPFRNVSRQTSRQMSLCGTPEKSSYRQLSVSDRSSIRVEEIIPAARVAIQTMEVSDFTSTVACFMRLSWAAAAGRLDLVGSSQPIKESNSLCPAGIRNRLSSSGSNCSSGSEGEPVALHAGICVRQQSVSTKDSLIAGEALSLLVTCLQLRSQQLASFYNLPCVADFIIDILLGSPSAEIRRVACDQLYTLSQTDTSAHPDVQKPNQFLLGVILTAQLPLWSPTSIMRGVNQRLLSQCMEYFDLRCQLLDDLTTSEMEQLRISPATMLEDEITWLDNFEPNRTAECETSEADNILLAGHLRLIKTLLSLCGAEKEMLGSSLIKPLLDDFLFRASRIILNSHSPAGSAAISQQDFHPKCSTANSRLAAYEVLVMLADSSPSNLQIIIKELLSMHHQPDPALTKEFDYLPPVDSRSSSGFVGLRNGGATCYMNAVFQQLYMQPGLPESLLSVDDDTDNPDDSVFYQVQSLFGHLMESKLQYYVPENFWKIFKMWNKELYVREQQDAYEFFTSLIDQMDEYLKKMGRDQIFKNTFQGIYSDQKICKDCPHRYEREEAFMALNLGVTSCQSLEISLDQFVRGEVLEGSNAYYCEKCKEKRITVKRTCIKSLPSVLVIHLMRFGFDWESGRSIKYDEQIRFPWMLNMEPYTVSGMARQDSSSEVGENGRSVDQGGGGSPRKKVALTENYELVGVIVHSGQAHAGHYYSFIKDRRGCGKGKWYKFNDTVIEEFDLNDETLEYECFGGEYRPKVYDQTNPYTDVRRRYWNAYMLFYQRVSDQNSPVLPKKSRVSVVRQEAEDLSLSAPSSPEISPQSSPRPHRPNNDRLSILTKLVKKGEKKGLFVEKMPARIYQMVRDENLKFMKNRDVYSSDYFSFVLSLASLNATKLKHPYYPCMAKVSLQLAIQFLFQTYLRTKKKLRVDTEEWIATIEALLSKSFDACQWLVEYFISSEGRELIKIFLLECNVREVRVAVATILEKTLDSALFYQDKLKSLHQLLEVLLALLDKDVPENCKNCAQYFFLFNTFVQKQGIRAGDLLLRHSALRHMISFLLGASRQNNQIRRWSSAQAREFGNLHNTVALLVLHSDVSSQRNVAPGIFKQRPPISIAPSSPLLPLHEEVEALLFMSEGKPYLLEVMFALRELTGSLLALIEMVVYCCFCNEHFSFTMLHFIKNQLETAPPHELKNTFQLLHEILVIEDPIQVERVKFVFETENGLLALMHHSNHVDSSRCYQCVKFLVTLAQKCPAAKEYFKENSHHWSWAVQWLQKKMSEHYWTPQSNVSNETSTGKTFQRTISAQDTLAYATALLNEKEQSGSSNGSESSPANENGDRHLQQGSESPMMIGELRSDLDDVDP

Cl.O=C(CCl)NCc1ccnc(Oc2ccccc2F)c1
inactive: USP19 -0.111 | USP22 -0.353 | USP24 -0.349 | USP25 -0.678 | USP28 -0.558
